Measurements as given in PubChem BioAssay AID1159580 (chemical genetic matrix, 2015).
The whole screen tested about 5,500 compounds, of which about 2,000 (36%) were called active. Not shown: some 18% with an inconclusive outcome. Cut-off read from the data, not from the text of the source: active = normalized growth mostly below about 0.91 (no sharp cut-off); inconclusive = no clear call, values can overlap the other calls; inactive = mostly above about 0.92. Some of the results follow.

Assay: chemical genetic growth profiling, strain panel (AID 1159580);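 note: tested at 20 µM; growth read once vehicle control cultures reached saturation at 30 °C; 1 = growth at the plate median or of vehicle wells; lower values mean less growth of the strain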
Conditions: growth OD

Measured: normalized growth

COc1cc(O)c2c(=O)c(O)c(-c3ccc(O)c(O)c3)oc2c1
active: S. cerevisiae deletion strains, locus YKL160W, strain elf1, active compounds read low 0.84 | S. cerevisiae deletion strains, locus YLL001W, strain dnm1, active compounds read low 0.782 | S. cerevisiae deletion strains, locus YLR027C, strain aat2, active compounds read low 0.843 | S. cerevisiae deletion strains, locus YLR058C, strain SHM2, active compounds read low 0.827 | S. cerevisiae deletion strains, locus YLR221C, strain rsa3, active compounds read low 0.779 | S. cerevisiae deletion strains, locus YLR258W, strain gsy2, active compounds read low 0.854 | S. cerevisiae deletion strains, locus YLR262C, strain YPT6 (second series), active compounds read low 0.565 | S. cerevisiae deletion strains, locus YLR320W, strain mms22, active compounds read low 0.758 | S. cerevisiae deletion strains, locus YLR342W, strain FKS1, active compounds read low 0.643 | S. cerevisiae deletion strains, locus YLR357W, strain rsc2, active compounds read low 0.678 | S. cerevisiae deletion strains, locus YLR370C, strain arc18, active compounds read low 0.813 | S. cerevisiae deletion strains, locus YML016C, strain PPZ1, active compounds read low 0.915 | S. cerevisiae deletion strains, locus YML120C, strain ndi1, active compounds read low 0.879 | S. cerevisiae deletion strains, locus YMR058W, strain fet3, active compounds read low 0.247 | S. cerevisiae deletion strains, locus YMR205C, strain PFK2, active compounds read low 0.658 | S. cerevisiae deletion strains, locus YMR231W, strain pep5, active compounds read low 0.874 | S. cerevisiae deletion strains, locus YNL209W, strain ssb2, active compounds read low 0.452 | S. cerevisiae deletion strains, locus YOR001W, strain rrp6, active compounds read low 0.845 | S. cerevisiae deletion strains, locus YOR070C, strain gyp1, active compounds read low 0.878 | S. cerevisiae deletion strains, locus YOR080W, strain dia2, active compounds read low 0.813 | S. cerevisiae deletion strains, locus YOR083W, strain WHI5, active compounds read low 0.749 | S. cerevisiae deletion strains, locus YOR106W, strain vam3, active compounds read low 0.407 | S. cerevisiae deletion strains, locus YOR265W, strain rbl2, active compounds read low 0.883 | S. cerevisiae deletion strains, locus YOR270C, strain vph1, active compounds read low 0.484 | S. cerevisiae deletion strains, locus YOR290C, strain snf2, active compounds read low 0.701 | S. cerevisiae deletion strains, locus YPL051W, strain arl3, active compounds read low 0.521 | S. cerevisiae deletion strains, locus YPL078C, strain atp4, active compounds read low 0.796 | S. cerevisiae deletion strains, locus YPL106C, strain sse1, active compounds read low 0.77 | S. cerevisiae deletion strains, locus YPL240C, strain hsp82, active compounds read low 0.83
inactive: S. cerevisiae deletion strains, locus YJR075W, strain HOC1, active compounds read low 0.987 | S. cerevisiae deletion strains, locus YKL009W, strain mrt4, active compounds read low 1.02 | S. cerevisiae deletion strains, locus YKL068W, active compounds read low 1 | S. cerevisiae deletion strains, locus YKL085W, strain MDH1 (second series), active compounds read low 0.994 | S. cerevisiae deletion strains, locus YKL085W, strain MDH1, active compounds read low 0.994 | S. cerevisiae deletion strains, locus YKL190W, strain CNB1, active compounds read low 0.997 | S. cerevisiae deletion strains, locus YKR001C, strain vps1, active compounds read low 0.996 | S. cerevisiae deletion strains, locus YKR026C, strain gcn3, active compounds read low 0.945 | S. cerevisiae deletion strains, locus YKR091W, strain srl3, active compounds read low 0.961 | S. cerevisiae deletion strains, locus YLL026W, active compounds read low 0.934 | S. cerevisiae deletion strains, locus YLL041C, strain sdh2, active compounds read low 0.928 | S. cerevisiae deletion strains, locus YLR039C, strain RIC1, active compounds read low 0.785 | S. cerevisiae deletion strains, locus YLR102C, strain apc9, active compounds read low 1.02 | S. cerevisiae deletion strains, locus YLR262C, strain YPT6, active compounds read low 0.91 | S. cerevisiae deletion strains, locus YLR268W, strain sec22, active compounds read low 0.968 | S. cerevisiae deletion strains, locus YLR330W, strain CHS5, active compounds read low 0.99 | S. cerevisiae deletion strains, locus YLR342W, strain FKS1 (second series), active compounds read low 0.898 | S. cerevisiae deletion strains, locus YLR371W, strain rom2, active compounds read low 0.962 | S. cerevisiae deletion strains, locus YLR384C, strain iki3, active compounds read low 0.936 | S. cerevisiae deletion strains, locus YLR418C, strain cdc73, active compounds read low 0.957 | S. cerevisiae deletion strains, locus YML032C, strain rad52, active compounds read low 1.02 | S. cerevisiae deletion strains, locus YML124C, strain tub3, active compounds read low 1.02 | S. cerevisiae deletion strains, locus YMR078C, strain ctf18, active compounds read low 1.02 | S. cerevisiae deletion strains, locus YMR125W, strain sto1, active compounds read low 1 | S. cerevisiae deletion strains, locus YMR129W, active compounds read low 0.927 | S. cerevisiae deletion strains, locus YMR223W, strain ubp8, active compounds read low 1 | S. cerevisiae deletion strains, locus YMR307W, strain GAS1, active compounds read low 0.768 | S. cerevisiae deletion strains, locus YNL067W, strain RPL9B, active compounds read low 0.953 | S. cerevisiae deletion strains, locus YNL071W, strain lat1, active compounds read low 0.919 | S. cerevisiae deletion strains, locus YNL128W, strain TEP1, active compounds read low 0.935 | S. cerevisiae deletion strains, locus YNL233W, strain BNI4, active compounds read low 0.894 | S. cerevisiae deletion strains, locus YNL248C, strain rpa49, active compounds read low 0.889 | S. cerevisiae deletion strains, locus YNL250W, strain rad50, active compounds read low 0.986 | S. cerevisiae deletion strains, locus YNL271C, strain bni1, active compounds read low 0.998 | S. cerevisiae deletion strains, locus YNL298W, strain CLA4, active compounds read low 1.01 | S. cerevisiae deletion strains, locus YNL307C, strain MCK1, active compounds read low 1.02 | S. cerevisiae deletion strains, locus YNL322C, strain KRE1 (second series), active compounds read low 0.967 | S. cerevisiae deletion strains, locus YNL322C, strain KRE1, active compounds read low 0.952 | S. cerevisiae deletion strains, locus YNR049C, strain mso1, active compounds read low 0.947 | S. cerevisiae deletion strains, locus YNR052C, strain pop2, active compounds read low 0.991 | S. cerevisiae deletion strains, locus YOL006C, strain TOP1, active compounds read low 0.624 | S. cerevisiae deletion strains, locus YOL012C, strain htz1 0.669 | S. cerevisiae deletion strains, locus YOL147C, strain pex11, active compounds read low 1.01 | S. cerevisiae deletion strains, locus YOR061W, strain CKA2, active compounds read low 0.934 | S. cerevisiae deletion strains, locus YOR069W, strain VPS5, active compounds read low 0.966 | S. cerevisiae deletion strains, locus YOR136W, strain idh2, active compounds read low 1.01 | S. cerevisiae deletion strains, locus YOR144C, strain elg1, active compounds read low 1.02 | S. cerevisiae deletion strains, locus YOR184W, strain ser1, active compounds read low 0.993 | S. cerevisiae deletion strains, locus YOR316C, strain cot1, active compounds read low 1.05 | S. cerevisiae deletion strains, locus YPL241C, strain CIN2, active compounds read low 0.989 | S. cerevisiae deletion strains, locus YPR119W, strain clb2, active compounds read low 1.03 | S. cerevisiae deletion strains, locus YPR141C, strain kar3, active compounds read low 0.997 | S. cerevisiae deletion strains, locus YPR163C, strain tif3, active compounds read low 1.01 | S. cerevisiae deletion strains, locus YPR167C, strain met16, active compounds read low 1 | S. cerevisiae deletion strains, strain wtn01, active compounds read low 0.996 | S. cerevisiae strains, strain wild type, active compounds read low 0.929
